Results from PubChem BioAssay AID1645838 (ICCB-Longwood Screening Facility, Harvard Medical School, 2021).
Values joined by “and” are separate entries in the source; they are usually repeats but may differ in a detail not shown here. Identical values can stand only once. Among all 2,000 compounds or so, about 100 (5%) were called active. Rule as the data show it: active = z-score above about 2; inactive = the rest. Shown is part of a subset that was picked to be rich in actives. Some structures have more than one record in an assay (separate samples or runs), and their calls can disagree.

Assay: supercomplex reporter luminescence per Hoechst cell count – Hoechst nuclei count (AID 1645838);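 also: control cybrid cells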;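 as to z-score: higher means more mitochondrial supercomplex formation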
Conditions: Cells, luminescence/Hoechst cell count ratio; for z-score: stronger effect = higher value; for cell count: measured here: cell number, Hoechst nuclei count
[1] = library stock concentration (final well concentration not given) 80 uM
[2] = library stock concentration (final well concentration not given) 400 uM
[3] = library stock concentration (final well concentration not given) 2 mM
[4] = library stock concentration (final well concentration not given) 10 mM
[5] = library stock concentration (final well concentration not given) 46 uM
[6] = library stock concentration (final well concentration not given) 278 uM
[7] = library stock concentration (final well concentration not given) 1.67 mM

## COC(=O)C(CCSC)NC(=O)c1ccc(NCC(N)CS)cc1-c1ccccc1 (stereo unspecified)
[1]
  z-score: -0.72 (inactive)
  cell count: 6120
[2]
  z-score: -0.795 (inactive)
  cell count: 6350
[3]
  z-score: -0.715 (inactive)
  cell count: 6090
[4]
  z-score: -1.02 (inactive)
  cell count: 5780

## COc1ccc2c(c1)CN(C)CCS2
[1]
  z-score: -0.906 (inactive)
  cell count: 6210
[2]
  z-score: -0.795 (inactive)
  cell count: 6190
[3]
  z-score: -1.04 (inactive)
  cell count: 6290
[4]
  z-score: -1.49 (inactive)
  cell count: 6260

## CCCCC[C@H](O)/C=C/[C@H]1C(=O)C[C@H](O)[C@@H]1C/C=C\CCCC(=O)NC(CO)CO
  z-score: 1.15 (inactive)
  cell count: 4420

## CCCCC/C=C\C/C=C\C/C=C\C/C=C\CCCC(=O)NC[C@]1(C)CCC[C@]2(C)c3ccc(C(C)C)cc3CC[C@@H]12
  z-score: -0.12 (inactive)
  cell count: 4820

## CCC(C)(C)C(=O)OC1CC(C)C=C2C=CC(C)C(CCC3CC(O)CC(=O)O3)[C@H]21 (stereo partly specified)
[1]
  z-score: -0.332 (inactive)
  cell count: 6550
[2]
  z-score: -0.176 (inactive)
  cell count: 6140
[3]
  z-score: -0.124 (inactive)
  cell count: 6050
[4]
  z-score: 3.34 (active)
  cell count: 2650

## CCCCCCNC(=O)Nc1ccc(S(=O)(=O)Nc2ccc(CCNCC(O)COc3ccc(O)cc3)cc2)cc1 (stereo unspecified)
[1]
  z-score: -0.212 (inactive)
  cell count: 5240
[2]
  z-score: 0.0631 (inactive)
  cell count: 4980
[3]
  z-score: -0.344 (inactive)
  cell count: 5190
[4]
  z-score: 0.114 (inactive)
  cell count: 4950

## N#Cc1cccc(C#N)c1-c1nc2c3ccccc3c3cc(Cl)ccc3c2[nH]1
[5]
  z-score: -0.238 (inactive)
  cell count: 6980
[6]
  z-score: -0.156 (inactive)
  cell count: 6500
[7]
  z-score: -0.196 (inactive)
  cell count: 7350
[4]
  z-score: 0.519 (inactive)
  cell count: 6120

## CCOc1ccc(-n2c(C(C)N(Cc3cccnc3)C(=O)Cc3ccc(F)c(C(F)(F)F)c3)nc3ncccc3c2=O)cc1 (stereo unspecified)
[1]
  z-score: -0.219 (inactive)
  cell count: 5590
[2]
  z-score: -0.0969 (inactive)
  cell count: 5490
[3]
  z-score: 0.0541 (inactive)
  cell count: 5970
[4]
  z-score: -0.0286 (inactive)
  cell count: 4780

## CCOc1ccc(-n2c(C(C)N(Cc3cccnc3)C(=O)Cc3ccc(OC(F)(F)F)cc3)nc3ncccc3c2=O)cc1 (stereo unspecified)
[1]
  z-score: 0.00539 (inactive)
  cell count: 4950
[2]
  z-score: 0.51 (inactive)
  cell count: 4820
[3]
  z-score: -0.332 (inactive)
  cell count: 4910
[4]
  z-score: -0.306 (inactive)
  cell count: 4660

## COc1ccccc1Oc1ccc(N(Cc2cccnc2)S(=O)(=O)CC(F)(F)F)cc1
[5]
  z-score: 0.268 (inactive)
  cell count: 6460
[6]
  z-score: -0.0606 (inactive)
  cell count: 6750
[7]
  z-score: 2 (active)
  cell count: 6250
[4]
  z-score: 0.543 (inactive)
  cell count: 5860

## CCCCCCCCCCCCCCCCC/C=C/C(=O)O
  z-score: 0.212 (inactive)
  cell count: 4980

## Cc1nc(Nc2ncc(C(=O)Nc3c(C)cccc3Cl)s2)cc(N2CCN(CCO)CC2)n1
Library stock 10 mM
  outcome: inactive; censored for cell count
[5]
  z-score: -0.0819 (inactive)
  cell count: 4850
[1]
  z-score: 3.96 (active)
  cell count: 2250
[6]
  z-score: 0.412 (inactive)
  cell count: 4290
[2]
  z-score: 5.15 (active)
  cell count: 1990
[7]
  z-score: 3.64 (active)
  cell count: 2120
[3]
  z-score: 6.64 (active)
  cell count: 1770
[4]
  z-score: 3.97 (active)
  cell count: 1700

## CCCCC[C@@H](O)/C=C/[C@H]1[C@H](C/C=C\CCCC(=O)O)C(=O)C[C@@H]1O
  z-score: -0.0856 (inactive)
  cell count: 5040

## CCC(=O)NCC1CC1c1cccc2c1CCO2 (stereo unspecified)
[5]
  z-score: 0.0958 (inactive)
  cell count: 6660
[6]
  z-score: 0.113 (inactive)
  cell count: 6440
[7]
  z-score: -0.0496 (inactive)
  cell count: 7030
[4]
  z-score: -0.0795 (inactive)
  cell count: 7060

## O=c1cc(N2CCOCC2)oc2c(-c3cccc4c3sc3ccccc34)cccc12
[1]
  z-score: -0.493 (inactive) and 0.0213 (inactive)
  cell count: 4940 and 6230
[2]
  z-score: -0.14 (inactive) and 0.291 (inactive)
  cell count: 4400 and 5530
[3]
  z-score: 1.89 (inactive) and 3.23 (active)
  cell count: 3070 and 3850
[4]
  z-score: 0.374 (inactive) and 11.4 (active)
  cell count: 4020 and 1970

## O=c1cc(N2CCOCC2)oc2c1ccc1ccccc12
[5]
  z-score: -0.263 (inactive)
  cell count: 6320
[6]
  z-score: 0.075 (inactive)
  cell count: 6310
[7]
  z-score: 0.0237 (inactive)
  cell count: 6270
[4]
  z-score: -0.121 (inactive)
  cell count: 6380

## O=c1cc(N2CCOCC2)oc2c(-c3ccccc3)cccc12
  z-score: 0.00801 (inactive)
  cell count: 5270

## C[C@@H](O)CCC[C@@H](O)/C=C/[C@@H]1[C@@H](CCCCCCC(=O)O)[C@@H](O)C[C@H]1O
  z-score: -0.0165 (inactive)
  cell count: 5060

## NC(=O)c1ccc(-c2nc(-c3ccc4c(c3)OCCO4)c(-c3ccccn3)[nH]2)cc1
  z-score: 0.107 (inactive)
  cell count: 5540

## NC(=O)c1ccc2nc(-c3ccc(Oc4ccc(Cl)cc4)cc3)[nH]c2c1
[1]
  z-score: 0.235 (inactive)
  cell count: 4680
[2]
  z-score: 0.636 (inactive)
  cell count: 4440
[3]
  z-score: 0.25 (inactive)
  cell count: 4560
[4]
  z-score: 2.04 (active)
  cell count: 3840

## NC(=O)c1ccc(-c2nc(-c3ccc4c(c3)OCO4)c(-c3ccccn3)[nH]2)cc1
  z-score: -0.0341 (inactive)
  cell count: 5380

## CCCCCCCCCCCSCC(=O)O
  z-score: -0.636 (inactive)
  cell count: 5540

## CCCCCC(O)/C=C/C=O (stereo unspecified)
  z-score: -0.635 (inactive)
  cell count: 5350
